The panel holds about 83,000 compounds, 20% with a hit somewhere; the sample as a whole holds those more often.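 48-hour exposure, single concentration, 96-well plates; percent growth endpoint where 0 means no net growth. Active: below 10.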 A number with no mark means an inactive call. Calls of active or inactive are those of the source.
Tests used:
Experiment in all cases: NCI-60 one-dose screen, 48 h (100 = growth as untreated, 0 = no growth, -100 = all killed)
Settings in all cases: 10 µM
786-0 renal = test system: 786-0 renal
MALME-3M melanoma = test system: MALME-3M melanoma
UACC-257 melanoma = test system: UACC-257 melanoma
SN12C renal = test system: SN12C renal
TK-10 renal = test system: TK-10 renal
ACHN renal = test system: ACHN renal
CAKI-1 renal = test system: CAKI-1 renal
A498 renal = test system: A498 renal
RPMI-8226 leukemia = test system: RPMI-8226 leukemia
OVCAR-8 ovarian = test system: OVCAR-8 ovarian
OVCAR-4 ovarian = test system: OVCAR-4 ovarian
SK-OV-3 ovarian = test system: SK-OV-3 ovarian
IGROV1 ovarian = test system: IGROV1 ovarian
OVCAR-3 ovarian = test system: OVCAR-3 ovarian
BT-549 breast = test system: BT-549 breast
MDA-MB-435 melanoma = test system: MDA-MB-435 melanoma
MCF7 breast = test system: MCF7 breast
HCT-116 colon = test system: HCT-116 colon
HCC-2998 colon = test system: HCC-2998 colon
KM12 colon = test system: KM12 colon

Structure (SMILES)	growth (786-0 renal)	growth (MALME-3M melanoma)	growth (UACC-257 melanoma)	growth (SN12C renal)	growth (TK-10 renal)	growth (ACHN renal)	growth (CAKI-1 renal)	growth (A498 renal)	growth (RPMI-8226 leukemia)	growth (OVCAR-8 ovarian)	growth (OVCAR-4 ovarian)	growth (SK-OV-3 ovarian)	growth (IGROV1 ovarian)	growth (OVCAR-3 ovarian)	growth (BT-549 breast)	growth (MDA-MB-435 melanoma)	growth (MCF7 breast)	growth (HCT-116 colon)	growth (HCC-2998 colon)	growth (KM12 colon)
CC(=O)Oc1ccccc1C(=O)NC([Se])=NC1CCCCC1	-11.9% (active)	-6.63% (active)	-1.74% (active)	-42.7% (active)	-52.9% (active)	20.2%	-75.4% (active)	16.3%	27.9%	-56.4% (active)	-13.3% (active)	-41.7% (active)	-46% (active)	-68.1% (active)	33.8%	8.85% (active)	1.18% (active)	21%	28.1%	5.47% (active)
COc1cc2cc(C(=O)N3C[C@@H](CCl)c4c3cc(OC(=O)N3CCN(C)[C@@H]5CSSC[C@H]53)c3ccccc43)[nH]c2c(OC)c1OC	-57.9% (active)	-92% (active)	-46.3% (active)	-62.1% (active)	-28.4% (active)	-31.2% (active)	-9.91% (active)	-37% (active)	-33.9% (active)	-30.2% (active)	-54.7% (active)	-26.3% (active)	-61% (active)	-9.08% (active)	-96.4% (active)	-65.9% (active)	-56.2% (active)	-23.6% (active)	-79.9% (active)	-9.39% (active)
COCCOCCOCCOc1ccc(-n2cc(-c3ccc(O[C@H]4O[C@@H]5OC6(C)CC[C@H]7[C@H](C)CC[C@@H]([C@H]4C)[C@@]57OO6)cc3)nn2)cc1	56.7%	8.12% (active)	39.7%	83%	36.7%	17.4%	25%	93.8%	20.9%	22.2%	28.8%	84%	50.2%	46%	3.83% (active)	19.3%	14.9%	37.3%	59.2%	31.6%
O=C(NC([Se])=NC1CCCCC1)c1ccccc1	39.4%	94.4%	30.8%	39.6%	28.8%	34.5%	32.4%	73.3%	56.2%	40.9%	75.7%	5.33% (active)	13.6%	48.4%	75.8%	42.4%	29.8%	30.4%	62.8%	35.5%
CC(=O)Oc1ccccc1C(=O)[Se]C(=NC(C)C)NC(C)C	-95.9% (active)	-43.5% (active)	-95.1% (active)	-78.7% (active)	-98.5% (active)	-80.8% (active)	-98.5% (active)	-24.8% (active)	-20% (active)	-86.3% (active)	-56% (active)	-95.6% (active)	-89.8% (active)	-93.7% (active)	-94.7% (active)	-94.1% (active)	-55% (active)	-82.4% (active)	-91% (active)	-89.6% (active)
O=C(NCCCCC(c1ccc(F)cc1)c1ccc(F)cc1)Nc1ccc([N+](=O)[O-])c(C(F)(F)F)c1	-15% (active)	-25.8% (active)	-15.7% (active)	7.2% (active)	10%	-2.96% (active)	-3.31% (active)	-9.75% (active)	-39.3% (active)	5.42% (active)	11.5%	-33% (active)	15.4%	1.5% (active)	-28% (active)	-21.3% (active)	1.44% (active)	-58.2% (active)	7.86% (active)	2.48% (active)
CC[C@]12C=CCN3CC[C@@]4(c5ccc(OC)cc5N(C)[C@H]4[C@@](O)(C(=O)OC)[C@@H]1OC(=O)CCCC[P+](c1ccc(C)cc1)(c1ccc(C)cc1)c1ccc(C)cc1)[C@@H]32	-91% (active)	-96% (active)	-95% (active)	-88.5% (active)	-91.3% (active)	-99.3% (active)	-95.2% (active)	-90.9% (active)	-46% (active)	-86.6% (active)	-68.9% (active)	-82.3% (active)	-91.8% (active)	-77.1% (active)	-97% (active)	-86.8% (active)	-81.2% (active)	-93.5% (active)	-85.8% (active)	-73.6% (active)
CC[C@]12C=CCN3CC[C@@]4(c5ccc(OC)cc5N(C)[C@H]4[C@@](O)(C(=O)OC)[C@@H]1OC(=O)CCC[P+](C1CCCCC1)(C1CCCCC1)C1CCCCC1)[C@@H]32	-16.3% (active)	-96.1% (active)	-80.9% (active)	-40.5% (active)	-48.6% (active)	32%	-8.49% (active)	21.8%	-43.4% (active)	1.19% (active)	17.7%	-7.72% (active)	-85.9% (active)	-48.6% (active)	-97.4% (active)	-80.1% (active)	-72.2% (active)	0.156% (active)	-92.6% (active)	-63.4% (active)
COc1cc2cc(C(=O)N3C[C@@H](CCl)c4c3cc(OC(=O)N3CCN(C)[C@@H]5CSSC[C@@H]53)c3ccccc43)[nH]c2c(OC)c1OC	-9.47% (active)	-70.3% (active)	-15.4% (active)	-44.6% (active)	13.8%	-41.3% (active)	-0.707% (active)	-22.4% (active)	-20.4% (active)	-3.43% (active)	-6.86% (active)	-6.59% (active)	7.55% (active)	-15.8% (active)	-82.6% (active)	-86.8% (active)	-8.94% (active)	5.27% (active)	-53.8% (active)	0.977% (active)
CC1=C(CCC=NNC(N)=O)C2=C(C)C3(CC3)[C@@](C)(O)C(=O)C2=C1	-3.6% (active)	-93.4% (active)	-76.1% (active)	-61.3% (active)	-10.5% (active)	-37.7% (active)	-59.8% (active)	-67.2% (active)	1.7% (active)	-58.7% (active)	-38.1% (active)	-72.1% (active)	-34% (active)	-57.4% (active)	-33.7% (active)	-96.3% (active)	-74.8% (active)	1.04% (active)	-87% (active)	1% (active)
CC12OOC(C)(OO1)C2CCC(=O)NCCNc1ccnc2cc(Cl)ccc12 (stereo not given)	107%	89.7%	112%	99.4%	121%	97%	78.2%	106%	78.8%	97.6%	96.8%	91.2%	89.2%	97.3%	106%	97.7%	82.3%	100%	99.7%	101%
CC(=C\C(=O)Oc1ccc2c3c1OC1C(O)CCC4(O)C(C2)N(CC2CCC2)CCC314)/C=C1\CCCc2ccccc21 (stereo not given)	45.1%	34.6%	-36.8% (active)	60.9%	65.2%	84.9%	41.7%	125%	30.1%	76.9%	55.6%	80.9%	67.1%	77.2%	58.7%	61.8%	35.3%	28.6%	31.2%	40.5%
O=C(/C=C/c1ccc(F)cc1)c1nc2ccccc2n1Cc1ccc(Br)cc1	-82.4% (active)	-77.9% (active)	-17.4% (active)	-40.4% (active)	-19.1% (active)	-73.9% (active)	-23% (active)	58.6%	-34.7% (active)	-1.74% (active)	19.2%	30.2%	-35% (active)	-73.6% (active)	-78.1% (active)	-74% (active)	-27.4% (active)	-79.4% (active)	-97.6% (active)	-25.3% (active)
O=C(/C=C/c1cccc(Br)c1)c1nc2ccccc2n1Cc1ccc(Br)cc1	-79% (active)	-36.5% (active)	6.73% (active)	-10.1% (active)	10.4%	-30.5% (active)	16.6%	81.5%	-34.8% (active)	-8.23% (active)	35.3%	65.4%	-8.02% (active)	-51.5% (active)	-44.7% (active)	-31.2% (active)	-32.8% (active)	-96% (active)	-94.7% (active)	6.51% (active)
CCOP(=O)(OCC)C(NC(C)=O)C(=O)SCCN (stereo not given)	103%	105%	96.2%	97.9%	99.5%	112%	101%	91.7%	109%	109%	110%	117%	110%	147%	111%	111%	95.5%	111%	104%	112%
